# High-throughput results from PubChem BioAssay.
# Spn MK inh – blocks S. pneumoniae mevalonate kinase; purified MK, PK/LDH-coupled NADH absorbance 340 nm; inhibition, % at 10 µM; 0.48% of 65,000 active; AID 555;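 active = ranked among the strongest by inhibition in the single 10 µM screen, a fixed top-ranked set picked for dose follow-up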
# Spn DPM-DC inh – blocks S. pneumoniae diphosphomevalonate decarboxylase. purified DPM-DC, PK/LDH coupled NADH fluorescence. calls only at 10 µM. 0.49% of 65,000 active. AID 556;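 active = the 320 compounds with the highest percent inhibition in the single-dose primary screen, excluding strongly autofluorescent ones, cut at about 32% in these data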;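 also: kinetic rate of NADH fluorescence loss reporting ADP formed by the decarboxylase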
# A340 absorber – compounds absorbing at 340 nm; compound absorbance at 340 nm, fold over control; fold change at 10 µM; 65,000 tested, under 10 active; AID 708;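 active = at 10 µM dose, initial 340 nm absorbance at least 2 fold that of control wells; inactive = change under 2 fold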;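 also: initial absorbance extrapolated from kinetic A340 decline of NADH oxidation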
# NADH coupling – inhibitors of enzymes used to reach an NAD/NADH endpoint; coupled PK/LDH NADH assays, four targets; AID 774; 0.02% of 65,000 active; IC50, µM (titrated, usually from 10 µM), without a hit: at the top dose inhibition;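 active = single-dose screening hits from any of four coupled enzyme assays that gave an IC50 when retested across doses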;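 also: the DPM-DC format reads NADH fluorescence rather than 340 nm absorbance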
# Autofluor 339 – intrinsic fluorescence of library compounds, ex339/em460 – biochemical, MLSMR library, data from DPM-DC assay, artefact control, profiling panel; compound autofluorescence, ex339/em460 nm, NADH buffer; active compounds read high; 1 = no-compound wells, NADH background; fluorescence fold increase at 10 µM; 5.5% of 65,000 active;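 active = at 10 µM, mean starting fluorescence two-fold or more over control wells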;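 also: signal is the first read of a kinetic run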
# Spn PMK inh – inhibitors of Streptococcus pneumoniae phosphomevalonate kinase; purified PMK, PK/LDH-coupled NADH absorbance 340 nm; inhibition, % at 10 µM; 0.49% of 65,000 active; AID 539;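 active = top-ranked compounds by inhibition in the single 10 µM screen, taking a fixed number of the strongest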;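 also: 0% = full reaction with DMSO carrier and 100% = background rate without enzyme reaction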
# * = called active by the depositor; i = inactive; · = not tested or not shown; + = active, no number. Shown are actives, neighbours in structure and some others; about 6.3% of the full set was active somewhere.
SMILES,Spn MK inh,Spn DPM-DC inh,A340 absorber,NADH coupling,Autofluor 339,Spn PMK inh
Cc1nnc(SCCN2CCOCC2)n1C,52*,i,1,18%,1.1,0
COC(=O)c1ccc2c(=O)n(CCCCCC(=O)NCc3ccccn3)c(=O)[nH]c2c1,2,i,1,11%,2.5*,15
COCCCn1c2nc3ccccc3nc2c2c(=O)n(-c3ccccc3OC)cnc21,7,i,1.1,8%,2.4*,12
CCOC(=O)C1CCCN(C(=O)c2cc3c(=O)n4cccc(C)c4nc3n2C)C1 (stereo not given),3,·,1,2%,3.4*,12
CCOC(=O)Cc1c(C)nc(-c2ccccc2)[nH]c1=O,2,i,0.99,3%,1.1,8
CCOC(=O)C1CCCN(Cc2cc(Br)c(OC)cc2OC)C1 (stereo not given),50*,i,1.1,17%,1.1,0
CCCCN(C)c1nc(-c2ccco2)c2c(c1C#N)CC(C)(C)OC2,10,i,1.1,7%,1.8,11
CCOc1ccccc1Oc1coc2cc(O)ccc2c1=O,0,·,1.1,8%,4.7*,16
N=c1c2c(-c3ccccc3)c(-c3ccccc3)oc2ncn1CCCN1CCOCC1,12,i,1.1,11%,1.5,12
Cc1cccn2c(=O)c3cc(C(=O)NCCCN4CCCC4=O)n(C)c3nc12,0,·,1.1,6%,5*,12
COc1cc(C2Nc3cccc4cccc(c34)N2)ccc1OC(C)=O,8,i,1.1,7%,1.5,12
CCOc1ccc2nc3c(cc2c1)CN(CCCO)C(=NCCOC)S3,0,i,1.1,4%,1.1,12
Cc1cccc(N2CCN(C(=O)C3CCCN(S(=O)(=O)c4cnc[nH]4)C3)CC2C)c1 (stereo not given),2,i,0.98,2%,1.1,14
CCN1C(=O)c2cccc3c(S(=O)(=O)NCc4ccco4)ccc1c23,8,i,1.1,7%,2.3*,3
COc1cccc(NC(=O)N2CCCC2C(=O)NC2CC2)c1 (stereo not given),2,i,1,7%,1.1,19
O=c1oc2c3c4c(cc2c(C(F)(F)F)c1CCN1CCOCC1)CCCN4CCC3,0,i,1,4%,1.1,4
Cc1cccc(-n2nc3c(c2NC(=O)c2ccco2)CSC3)c1C,0,i,0.98,8%,1.1,25*
O=C(CN1CCN(c2ccccc2F)CC1)c1ccc2cc[nH]c2c1,1,·,1.1,2%,2.1*,2
COCc1cc(C)nc(Nc2ccc(C)c(C)c2)c1C#N,0,i,1.1,2%,1.5,0
CCOC(=O)c1ccc(NC(=O)CC2COc3ccccc3O2)cc1 (stereo not given),5,i,1.1,3%,1.1,5
Cc1ccc2cc(C)c(N3CCN(c4ccccn4)CC3)nc2c1,0,i,1.1,4%,1.5,0
COc1cccc2[nH]c3c(N4CCN(Cc5ccc6c(c5)OCO6)CC4)ncnc3c12,14,·,1.1,9%,3.9*,4
COCCN(Cc1cc2cc3c(cc2[nH]c1=O)OCO3)C(=O)c1cccs1,6,+,1.1,17%,2.7*,10
Clc1cccc(Nc2ncnc3c2cnn3-c2ccccc2)c1,1,i,1,2%,2.1*,6
CCOC(=O)c1cnn2c(C(F)(F)F)cc(-c3ccccc3)nc12,2,·,1.1,8%,2.2*,14
SMILES,Spn MK inh,Spn DPM-DC inh,A340 absorber,NADH coupling,Autofluor 339,Spn PMK inh
CCCn1c(SCc2cc(=O)oc3ccc4ccccc4c23)n[nH]c1=O,0,·,1.1,9%,2.1*,17
CCCCC(CCC(=O)Nc1ccc(C(=O)OC)cc1)C(=O)O (stereo not given),0,i,1,1%,1.1,2
N#CC1=C(N)N(c2ccccc2)C(c2ccco2)C1(C#N)C#N (stereo not given),12,·,1,4%,2.2*,11
CCN(CC)c1ccc(NC(=O)CN2CCN(c3ccccc3F)CC2)cc1,4,i,1,3%,1.1,6
Cc1ccc(Cn2c(=S)[nH]c3ccc(N4CCOCC4)cc3c2=O)o1,7,i,1,13%,2.8*,14
c1ccc(C(c2nnnn2C2CCCCC2)N2CCc3ccccc3C2)nc1 (stereo not given),4,i,1,11%,4*,13
Cn1c(-c2c(N)n(C3CCCC3)c3nc4ccccc4nc23)nc2ccccc21,10,·,1.1,11%,3.8*,12
Cc1csc(NC(=O)C2CCCO2)n1 (stereo not given),0,i,0.98,2%,0.97,12
CCOC(=O)c1c(NC(=O)c2cccs2)sc2c1CC(C)(C)OC2,9,i,1.1,6%,2.1*,3
CN(c1ccccc1C(=O)NCC1CCCO1)S(C)(=O)=O (stereo not given),6,i,1,5%,1.2,7
c1ccc(CNn2c(N3CCOCC3)nc3ccccc32)cc1,1,i,1,3%,0.93,9
Cc1ccnc(NC(=O)CCC(=O)N(CC(=O)NC2CCCCC2)Cc2ccc3c(c2)OCO3)c1,4,i,0.99,5%,1.1,9
CCOC(=O)C1CCN(S(=O)(=O)c2ccc(-c3nc4ccccc4s3)s2)CC1,6,i,1.1,8%,2.2*,13
CCCCNC(=O)c1cc2c(=O)n3cccc(C)c3nc2n1C,11,·,1.1,15%,2.1*,18
COc1ccc(N2CCN(Cc3nc4c(c(=O)n(C)c(=O)n4C)n3Cc3ccccc3C)CC2)cc1,4,i,0.98,3%,1,5
O=C(COC(=O)c1cc(-c2ccco2)nc2ccccc12)NCc1ccc2c(c1)OCO2,9,·,1,2%,2.1*,0
Cn1c2c(c(=O)n(C)c1=O)C(c1ccccc1OC(F)F)C1=C(CCCC1=O)N2 (stereo not given),4,i,1,14%,4*,14
CCC(C)NC(=O)c1c(N)n(/N=C/c2cccnc2)c2nc3ccccc3nc12 (stereo not given),0,·,1.1,3%,3.1*,5
O=C(N1CCC(O)(c2cccnc2)CC1)C12CC3CC(CC(C3)C1)C2,0,i,1,2%,1.2,6
COc1cc(C2/C(=C(/O)c3ccc(F)cc3)C(=O)C(=O)N2CCCC(=O)O)ccc1O (stereo not given),6,i,1.1,3%,1,3
O=c1c2ccccc2c(C=NCCO)c(O)n1-c1ccccc1,0,i,1.1,0%,1.2,0
Nc1nc(CN2CCN(c3ccccn3)CC2)nc(Nc2ccc(Cl)cc2)n1,8,i,1,7%,1.2,11
CN(C)c1ccc(C2C=C(c3ccc(Cl)cc3OC(F)F)Nc3ncnn32)cc1 (stereo not given),8,i,1,10%,1.6,8
CCN(Cc1cc2cc(OC)ccc2[nH]c1=O)C(=O)c1ccncc1,3,i,1,5%,1.8,9
CC12CCC(C(=O)NCc3ccco3)(OC1=O)C2(C)C (stereo not given),3,i,1,2%,1.1,4
CCCc1nc2oc(C(=O)OCC)c(N)c2c2c1COC(C)(C)C2,2,·,1.1,2%,3.9*,1
